Here are results for 40 compounds from PubChem BioAssay AID1508645 (National Center for Advancing Translational Sciences (NCATS), 2021).

SMILES strings stand for the structures. Inconclusive results are not listed. A call without a number means that no potency is given here. The source made the active and inactive calls. Calls come from the whole dose curve; as a rule, active = well fitted cell-killing curve with a large enough effect; inconclusive = small, poorly fitted or top-dose-only effect, or effect the other way; inactive = no such curve, though single readings can be large or run the other way.

The assay is described as follows: Cell viability assay in S16 Pmp22-HiBiT cells. As to conditions: S16 Schwann Pmp22-HiBiT viability, CellTiter-Glo, 24 h; series mostly up to 27.9 µM. From the text:
Assay Provider: Jim Inglese Ph.D. National Center for Advancing Translational Science, National Institutes of Health, Rockville, MD CMT is a heterogeneous group of neurological disorders that affect approximately 1 in 2,500 people. In particular, the most common form of CMT, CMT1A is genetically linked to the duplication of the PMP22 gene which leads to Schwann cell overexpression, thus manifesting itself as a typical case of dose-sensitive diseases. To identify small molecule compounds that can mediate the expression of PMP22 we developed a phenotypic assay screening strategy by utilizing genome editing techniques to construct Schwann cell lines containing novel reporter technology to monitor the transcriptional or translational regulation of PMP22. For high sensitivity we use a bioluminescent reporter system embedded in the 3' UTR of the PMP22 gene (S16(c9) Pmp22-F2sN) to identify compounds that inhibit gene expression. […] We can further discriminate the effect of all transcriptionally active molecules on PMP22 translation or stability with an assay that incorporates a short NLuc peptide (HiBiT) at the C-terminus of expressed PMP22 (S16(f8) PMP22-HiBiT) allowing alpha complementation and luminescence detection of membrane-associated PMP22 protein. These assays were screened against the NCATS Sytravon Library Collection. Miniaturization of these assays to 1536-well plate format for quantitative high throughput screening (qHTS) yielded rich data sets immediately from the qHTS assay (S16(c9) Pmp22-F2sN), when compared with data from a cell viability assay (Cell TiterGlo) to identify compounds that decreased the output signals through cellular toxicity to streamline the selection process of actives for subsequent characterization using the HiBiT assay (S16(f8) PMP22-HiBiT).
Cell viability assay in S16 Pmp22-HiBiT cells PROTOCOL TABLE (format as described by Inglese J, Shamu CE and Guy RK. 2007) SEQUENCE No. (e.g., 1, 2, 3, etc.); PARAMETER (e.g., Cells, Incubation, Reagent, etc.); VALUE and DESCRIPTION. 1. Cells. Add 500-1,000 cells in 4 uL in growth media (DMEM High Glucose, No Phenol Red media + 10% heat-inactivated FBS + 1% Pen/Strep supplemented media) per well into Greiner 1536-well white/solid bottom high base, TC-treated plates. 2. Compounds. Library compounds and controls added at 23nL per well, transferred by Pin Tool. 3. Incubation. Incubate plates at 37C, 5% CO2, 95% RH for 24 h. 4. Reagent. Add 3uL CellTiter-Glo per well of Greiner 1536-well plates. 5. Incubation. Incubate plates at room temperature for 15 min., protect from light. 6. Detector. Luminescence measured using CCD-based camera (Viewlux). NOTES (numbers refer to Sequence numbers above; values are from representative experiments) 6. Luminescence Read: Clear filter; Exposure = 1 sec, Gain = High, Speed = Slow, Binning = 2X REFERENCES: 1. Inglese J, Shamu CE and Guy RK, Reporting data from high throughput screening of small molecule libraries, Nature Chemical Biology, 2007, 3(8): 438-441. doi.org/10.1038/nchembio0807-438 2. Yasgar A, Shinn P, Jadhav A, Auld DS, Michael S, Zheng W, Austin CP, Inglese J and Simeonov A, Compound Management for Quantitative High-Throughput Screening. J. Assoc. Lab. Auto., 2008, 13: 79-89. doi: 10.1016/j.jala.2007.12.004
(In general: The HiBiT peptide binds its large partner to form an active luciferase.)
On to `COc1ccc(N(CC(=O)Nc2cc(Cl)ccc2C)S(=O)(=O)c2c(C)noc2C)cc1`, for which the Potency entry is “inactive”.

Take `COc1ccccc1Nc1c2c(nc3ccc(NC(=O)/C=C/c4cccc(OC)c4OC)cc13)CCCC2`: the Potency is 16.2 µM (active).

For `Cc1cc(NC(=O)C2CCCN(S(=O)(=O)c3cccc4nonc34)C2)ccc1Br` (stereo not given), the Potency result is “inactive”.

Turning to `COCCCNC(=O)c1ccc(-n2c(-c3ccccc3)cc3c2CCC(C)C3)cc1` (stereo not given), the Potency entry is “inactive”.

For `O=C(NCCCN1CCN(c2ccc(F)cc2)CC1)c1cc2c(Cl)nc3ccccc3c2s1`, the Potency entry was “inactive”.

Consider `CCC(=O)N1CCc2cc(S(=O)(=O)CCC(=O)Nc3ccc(Cl)c(C(F)(F)F)c3)ccc21`, for which the Potency entry is “inactive”.

Take `O=C(Cn1c(-c2cccs2)cc2cc(F)ccc21)NCCCN1CCN(c2ccc(F)cc2)CC1`: the Potency entry is “inactive”.

In the case of `COc1ccc(NC(=O)c2nc(S(=O)(=O)Cc3ccc(C)cc3)ncc2Cl)cc1`, the Potency was 8.13 µM (active).

As for `COc1ccccc1CNC(=O)CSc1nnc(C)c2c(C)n(-c3ccccc3)nc12`, the Potency result was “inactive”.

As for `COC(=O)c1c(-c2ccc(Cl)cc2)noc1N1CCN(c2ccccc2OC)CC1`, the Potency entry is “inactive”.

Turning to `CCC(Sc1nc2ccccc2c2nc(-c3ccccc3)nn12)C(=O)Nc1cccc(OC)c1` (stereo not given), the Potency entry is “inactive”.

With `COc1ccc(NC(=O)c2oc3ccccc3c2NC(=O)Cc2ccc(F)cc2)c(OC)c1`, the Potency entry is “inactive”.

Regarding `CCOCCCNC(=O)c1ccc(-n2c(-c3ccccc3)cc3c2CCC(C)C3)cc1` (stereo not given), the Potency result is “inactive”.

Regarding `Cc1ccc(NC(=O)N2CCc3cc(S(=O)(=O)N4CCC(C)CC4)ccc32)cc1F`, the Potency result was “inactive”.

`Cc1ccc(CNC(=O)c2nc(S(=O)(=O)Cc3ccc(C)cc3)ncc2Cl)cc1`: the Potency result was “inactive”.

On to `CCOC(=O)c1cc2c(=O)n3ccccc3nc2n(Cc2ccco2)c1=NC(=O)c1cc(C)cc(C)c1`, for which the Potency entry was “inactive”.

On to `COc1ccc(Br)cc1CC1C(=O)Nc2ccccc21` (stereo not given), for which the Potency entry was “inactive”.

Consider `Cc1ccc(NC(=O)CSc2nc3ccc(NC(=O)COc4ccc(C)cc4)cc3s2)cc1`, for which the Potency entry was “inactive”.

On to `COc1ccc(OC)c(NC(=O)CSc2c3c(nc4ccccc24)CCCC3)c1`, for which the Potency was 16.2 µM (active).

For `Cc1cccc(Nc2c3c(nc4nncn24)CCC3)c1C`, the Potency result was “inactive”.

With `COc1ccc(Cl)cc1NC(=O)CCCS(=O)(=O)c1nc(-c2ccc(OC)c(OC)c2)cc(C(F)(F)F)n1`, the Potency is 6.45 µM (active).

In the case of `O=S(=O)(NCC(c1ccco1)S(=O)(=O)c1cccs1)c1ccc(Cl)cc1` (stereo not given), the Potency entry was “inactive”.

For the compound `CCC(=O)C1=C(c2cccc([N+](=O)[O-])c2)N(C(=O)CC)n2c(nnc2-c2ccccc2)S1`, the Potency result is “inactive”.

Take `CCC(=O)C1=C(c2cccc([N+](=O)[O-])c2)N(C(=O)CC)n2c(nnc2C2CCCCC2)S1`: the Potency entry was “inactive”.

As to `O=C(CSc1nc2c([nH]c3ccccc32)c(=O)n1-c1cccc(Cl)c1)c1ccccc1`, the Potency result is “inactive”.

As to `Cc1ccc(CNC(=O)c2ccc(Nc3nc4ccccc4n4nnnc34)cc2)cc1`, the Potency entry is “inactive”.

In the case of `Cc1ccc(OCC(=O)Nc2ccc3nc(SCC(=O)N4CCc5ccccc54)sc3c2)cc1`, the Potency entry was “inactive”.

As for `Cc1cc(C)c(NC(=O)Cn2c(=O)n(Cc3ccco3)c(=O)c3ccc(C(=O)NC4CCCC4)cc32)c(C)c1`, the Potency result is “inactive”.

As for `CCOC(=O)c1ccc(N2C(=O)c3[nH]nc(-c4ccc(C)cc4)c3C2c2ccc(O)c(OCC)c2)cc1` (stereo not given), the Potency result was “inactive”.

Take `CCOC(=O)c1c(NC(=O)c2nc(S(C)(=O)=O)ncc2Cl)sc(C(C)=O)c1C`: the Potency is 6.45 µM (active).

For the compound `Cc1ccc(S(=O)(=O)c2nnn3c2nc(NC2CCCCCC2)c2sccc23)cc1C`, the Potency result is “inactive”.

For `CCCn1c(=N)c(C(=O)NC(C)c2ccccc2)cc2c(=O)n3ccccc3nc21` (stereo not given), the Potency entry is “inactive”.

In the case of `COCCCNC(=O)c1ccc2c(c1)N=C(C)c1c(C)ccc(C)c1S2`, the Potency entry is “inactive”.

With `Cc1ccc(C)c(NC(=O)Cn2c(=O)n(Cc3ccc4c(c3)OCO4)c(=O)c3ccc(C(=O)NC4CCCCC4)cc32)c1`, the Potency entry is “inactive”.

In the case of `COc1ccc(-c2noc(CSc3nnc(-c4ccncc4)n3-c3ccc(C)cc3)n2)cc1`, the Potency result is “inactive”.

With `CCc1ccc(OCC(=O)Nc2cc3oc4ccccc4c3cc2OC)cc1`, the Potency result is “inactive”.

For the compound `Cc1cccc(CS(=O)(=O)c2ncc(Cl)c(C(=O)Nc3nc4ccc(F)cc4s3)n2)c1`, the Potency is 6.45 µM (active).

Regarding `CCc1ccccc1Nc1nn2c(=O)c3ccc(C(=O)Nc4cc(C)cc(C)c4)cc3nc2s1`, the Potency was 6.45 µM (active).

As for `Cc1c(Cl)cccc1NC(=O)c1oc2ccc(S(=O)(=O)N3CCC4(CC3)OCCO4)cc2c1C`, the Potency result was “inactive”.

Consider `COc1ccc(CCNC(=O)Cn2c(-c3cccs3)cc3cc(F)ccc32)cc1OC`, for which the Potency result was “inactive”.
